{"source": "PubChem BioAssay", "note": "Activity calls are given as the source filed them. Unless noted, how the calls were made is not given here."}
{"assay": "compounds altering HSF1 focus formation in cells – imaging, Selleck Cancer Library (AID 1347162; in the data active means plate-normalised HSF1 focus index below about 0.46)", "details": "human cells, HSF1 nuclear foci imaging, at 10 µM; SSMD: measured here: HSF1 foci SSMD mean; cell count: measured here: cell number; plate-normalised HSF1 focus index: stronger effect = lower value"}
{"smiles": "N#CC[C@@H](C1CCCC1)n1cc(-c2ncnc3[nH]ccc23)cn1", "cell count": 7030, "plate-normalised HSF1 focus index": "1.12 (inactive)", "SSMD": 2.05}
{"smiles": "O=C(Nc1ncc([N+](=O)[O-])s1)c1ccc([N+](=O)[O-])c(Cl)c1", "SSMD": 2.47, "cell count": 7090, "plate-normalised HSF1 focus index": "1.15 (inactive)"}
{"smiles": "COc1ccc(Cc2nn3c([C@@H](CCCc4ccccc4)[C@@H](C)O)nc(C)c3c(=O)[nH]2)cc1OC", "SSMD": 2.11, "cell count": 7160, "plate-normalised HSF1 focus index": "1.12 (inactive)"}
{"smiles": "CO[C@H]1/C=C\\C=C(/C)C(=O)NC2=CC(=O)C(NCCN(C)C)=C(C[C@@H](C)C[C@H](OC)[C@H](O)[C@@H](C)/C=C(\\C)[C@@H]1OC(N)=O)C2=O", "plate-normalised HSF1 focus index": "1.12 (inactive)", "cell count": 7300, "SSMD": 3.16}
{"smiles": "CCOC(=O)C1=C(O)C(=O)N(c2ccccc2)C1", "SSMD": 2.7, "plate-normalised HSF1 focus index": "1.16 (inactive)", "cell count": 7070}
{"smiles": "O=c1c2ccccc2[nH]c(=S)n1CCN1CCC(=C(c2ccc(F)cc2)c2ccc(F)cc2)CC1", "cell count": 6860, "SSMD": 4.04, "plate-normalised HSF1 focus index": "1.24 (inactive)"}
{"smiles": "O=C1Nc2ccc(-c3cccnc3)cc2/C1=C/c1ccc[nH]1", "cell count": 7060, "SSMD": -1.39, "plate-normalised HSF1 focus index": "0.916 (inactive)"}
{"smiles": "COc1c/c(=C2/C=c3ccccc3=N2)[nH]/c1=C\\c1[nH]c(C)cc1C", "plate-normalised HSF1 focus index": "0.614 (inactive)", "cell count": 7490, "SSMD": -6.15}
{"smiles": "CC[C@@H](C(=O)[C@@H](C)[C@@H](O)[C@H](C)[C@@H]1O[C@@H]([C@@H](CC)C(=O)O)CC[C@@H]1C)[C@H]1O[C@]2(C=C[C@@H](O)[C@]3(CC[C@@](C)([C@H]4CC[C@](O)(CC)[C@H](C)O4)O3)O2)[C@H](C)C[C@@H]1C", "SSMD": 4.08, "cell count": 7580, "plate-normalised HSF1 focus index": "1.26 (inactive)"}
{"smiles": "N#C/C(=C1/Nc2ccccc2S1)c1ccnc(NCCc2cccnc2)n1", "plate-normalised HSF1 focus index": "1.16 (inactive)", "SSMD": 2.72, "cell count": 6770}
{"smiles": "COC(=O)c1ccc(O)c(NC(=O)COc2ccc(C34CC5CC(CC(C5)C3)C4)cc2)c1", "SSMD": -6.52, "cell count": 7200, "plate-normalised HSF1 focus index": "0.766 (inactive)"}
{"smiles": "NC(=NCCC[C@H](N)C(=O)O)N[N+](=O)O", "cell count": 7230, "SSMD": 2.98, "plate-normalised HSF1 focus index": "1.18 (inactive)"}
{"smiles": "CCCCCc1ccc(/C=C/[C@H](O)[C@@H](CO)NC)cc1", "cell count": 6120, "plate-normalised HSF1 focus index": "1.1 (inactive)", "SSMD": 1.63}
{"assay": "blockers of cellular phospholipid synthesis – cell-based, LOPAC library, screen 4, primary screen (AID 1347384)", "details": "animal cells, phospholipid biosynthesis inhibition screen; at 10 µM"}
{"smiles": "O.O.[NH2-].[NH2-].[NH2-].[NH2-].[NH2-].[NH2-].[NH2-].[NH2-].[NH2-].[NH2-].[NH2-].[NH2-].[NH2-].[NH2-].[Ru+4].[Ru+5].[Ru+5]", "outcome": "inactive"}
{"smiles": "c1ccc(-c2cnn3cc(-c4ccc(OCCN5CCOCC5)cc4)cnc23)cc1", "outcome": "inactive"}
{"smiles": "Nc1cc2c(ncn2CCOCP(=O)(O)O)c(=O)[nH]1", "outcome": "inactive"}
{"smiles": "CCOC(=O)CN1C(=O)c2ccc3c4c(ccc(c24)C1=O)C(=O)N(CC(=O)OCC)C3=O", "outcome": "inactive"}
{"smiles": "CO/N=C(\\C(=O)N[C@@H]1C(=O)N2C(C(=O)O)=C(CSc3nc(=O)c(=O)[nH]n3C)CSC12)c1csc(N)n1", "note": "(stereo partly specified)", "outcome": "inactive"}
{"smiles": "O=CN(O)CCCP(=O)(O)O", "outcome": "inactive"}
{"smiles": "CCN(CC)c1ncnc2c1ncn2[C@@H]1O[C@H](COP(=O)(O)OP(=O)(O)C(Br)(Br)P(=O)(O)O)[C@@H](O)[C@H]1O", "outcome": "inactive"}
{"smiles": "N[C@H](C(=O)O)[C@H](O)c1ccc(O)c(O)c1", "outcome": "inactive"}
{"smiles": "O=C(Nc1cc(C(F)(F)F)cc(C(F)(F)F)c1)Nc1c(Br)cc(Br)cc1-c1nn[nH]n1", "outcome": "inactive"}
{"smiles": "CCCCCc1ccc(/C=C/C(=O)Nc2cc(Cl)ccc2C(=O)O)cc1", "outcome": "inactive"}
{"smiles": "NC(=S)c1ccc[n+]([C@@H]2O[C@@H](COP(=O)(O)OP(=O)(O)OC[C@H]3O[C@@H](n4cnc5c(N)ncnc54)C(OP(=O)(O)O)[C@H]3O)C(O)C2O)c1", "note": "(stereo partly specified)", "outcome": "inactive"}
{"smiles": "C[N+]1(C)C2CC(OC(=O)[C@H](CO)c3ccccc3)CC1C1OC12", "note": "(stereo partly specified)", "outcome": "inactive"}
{"smiles": "C[N+]1(C)CCC(OC(=O)C(c2ccccc2)c2ccccc2)CC1", "outcome": "inactive"}
{"smiles": "C[C@@H]1CCN(C(=O)C(CCCN=C(N)N)NS(=O)(=O)c2cccc3c2NC[C@H](C)C3)C(C(=O)O)C1", "note": "(stereo partly specified)", "outcome": "inactive"}
{"smiles": "CO[C@H]1C[C@@H]2CC[C@@H](C)[C@@](O)(O2)C(=O)C(=O)N2CCCC[C@@H]2C(=O)OC([C@H](C)C[C@@H]2CC[C@@H](OC(=O)C(C)(CO)CO)[C@H](OC)C2)CC(=O)[C@H](C)/C=C(\\C)[C@@H](O)[C@@H](OC)C(=O)[C@H](C)C[C@H](C)/C=C/C=C/C=C/1C", "note": "(stereo partly specified)", "outcome": "inactive"}
{"smiles": "N=c1ccn2c(n1)OC1C(O)[C@@H](CO)O[C@H]12", "note": "(stereo partly specified)", "outcome": "inactive"}
{"smiles": "Cc1nc(C#Cc2cccnc2)cs1", "outcome": "inactive"}
{"smiles": "CC(C)CC(NP(=O)(O)O[C@@H]1O[C@@H](C)[C@H](O)[C@@H](O)[C@H]1O)C(=O)NC(Cc1c[nH]c2ccccc12)C(=O)O", "note": "(stereo partly specified)", "outcome": "inactive"}
{"smiles": "CC1=NN(c2cccc(C(=O)O)c2)C(=O)/C1=C\\c1ccc(-c2ccc(Cl)c(C(=O)O)c2)o1", "outcome": "inactive"}
{"smiles": "NC(=O)c1cc[n+](CC2=C(C(=O)O)N3C(=O)[C@@H](NC(=O)[C@@H](c4ccccc4)S(=O)(=O)O)[C@H]3SC2)cc1", "outcome": "inactive"}
{"smiles": "CCOC(=O)c1ccc(C#Cc2ccc3c(c2)CC(C)(C)CS3)nc1", "outcome": "inactive"}
{"smiles": "CC(=O)O[C@H]1CC2(C)[C@@H](C[C@@H](O)[C@H]3[C@@]4(C)CC[C@@H](O)[C@@H](C)[C@@H]4CC[C@@]32C)/C1=C(/CCC=C(C)C)C(=O)O", "note": "(stereo partly specified)", "outcome": "inactive"}
{"smiles": "CCOc1ncc(S(=O)(=O)N2CCN(CC)CC2)cc1-c1nc2c(CC)n(CCOC)nc2c(=O)[nH]1", "outcome": "inactive"}
{"smiles": "CC[N+](CC)(CC)CC", "outcome": "inactive"}
{"smiles": "O=C(O)C1=CS[C@@H]2/C(=C\\c3cnc4n3CCOC4)C(=O)N12", "outcome": "inactive"}
{"smiles": "Cc1cc(Nc2ncc3cc(-c4c(Cl)cccc4Cl)c(=O)n(C)c3n2)ccc1F", "outcome": "inactive"}
{"smiles": "COCCNC(=O)COc1ccc(OCCNC[C@H](O)COc2ccccc2)cc1", "outcome": "inactive"}
